Several values for one entry are separate records, joined by “and”; a condition that tells them apart may be missing. Equal values may be shown once. Records with an inconclusive call do not appear. Activity calls are given as the source filed them. Unless noted, no cut-off is given here; in the data, nearly all actives have AC50 up to about 26 µM.
Experiments:
[1] = growth inhibition of DIPG glioma cells, dose response, cell-based, SU-DIPG-XVII, MIPE5.0, CellTiter-Glo, qHTS (AID 1347060); settings: SU-DIPG-XVII viability, CellTiter-Glo ATP luminescence
[2] = growth inhibition of DIPG glioma cells, dose response, cell-based, SU-DIPG-XIII, MIPE4.0, CellTiter-Glo, qHTS (AID 1347061; cut-off not given, nearly all actives have AC50 up to about 37 µM;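 note: cells exposed to compound for 48 hours before readout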); settings: SU-DIPG-XIII viability, CellTiter-Glo ATP luminescence
[3] = growth inhibition of DIPG glioma cells, dose response, cell-based, SU-DIPG-IV, MIPE4.0, CellTiter-Glo, qHTS (AID 1347063; cut-off not given, nearly all actives have AC50 up to about 30 µM;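 note: compound exposure lasted 48 hours before the viability readout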); settings: SU-DIPG-IV viability, CellTiter-Glo ATP luminescence
[4] = growth inhibition of DIPG glioma cells, dose response, cell-based, SU-DIPG-XIII, MIPE5.0, CellTiter-Glo, qHTS (AID 1347064; cut-off not given, nearly all actives have AC50 up to about 23 µM); settings: SU-DIPG-XIII viability, CellTiter-Glo ATP luminescence
[5] = viability loss in pontine glioma line – cell-based, SU-DIPG-XXV, MIPE5.0, CellTiter-Glo, qHTS, dose response (AID 1347065); settings: CellTiter-Glo ATP luminescence;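 note: cells exposed to compound for 48 hours before ATP readout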
[6] = SU-DIPG-VI glioma cell viability, MIPE4.0 library, CellTiter-Glo luminescence, qHTS (AID 1347066; cut-off not given, nearly all actives have AC50 up to about 30 µM;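 note: cells exposed to compound for 48 hours before readout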); settings: CellTiter-Glo ATP luminescence
[7] = JHH-DIPG-1 glioma cell viability, MIPE5.0 library, CellTiter-Glo luminescence, qHTS (AID 1347067); settings: JHH-DIPG-1 glioma viability, CellTiter-Glo ATP luminescence;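 note: cells exposed to compound for 48 hours before readout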
[8] = SU-DIPG-XXV glioma cell viability, MIPE5.0 library, qHTS (AID 1347068; cut-off not given, nearly all actives have IC50 up to about 30 µM)
[9] = reducers of polyQ inclusions in PC12 cells, cell-based, NGF-treated PC12, GFPQ80 (AID 1614); settings: PC12 NGF-treated GFP-polyQ80 inclusion reduction;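 note: lower means fewer inclusions and 0 means no inclusions at all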
[10] = LFS_MB_P medulloblastoma growth inhibition, cell-based, chromothripsis tumors, cisplatin or BGB combos (AID 1671449; in the data active = inhibition above about 80%;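 note: cells exposed for 96 hours; 0% = vehicle DMSO and 100% = killing by high DMSO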); settings: LFS_MB_P medulloblastoma cells
[11] = HDN33 neuroblastoma growth inhibition, cell-based, chromothripsis tumors, cisplatin or BGB combos (AID 1671450; in the data active = inhibition above about 80%;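 note: cells exposed to compound for four days; 0% = vehicle DMSO and 100% = cell killing by high DMSO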); settings: HDN33 neuroblastoma cells, stronger effect = higher value
[12] = ICB984 medulloblastoma cell growth inhibition, synergistic combos for chromothripsis tumors, cisplatin or BGB combos (AID 1671451; call rule not given here;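 note: cells exposed for 96 hours before readout; 0% = vehicle DMSO and 100% = killing by high DMSO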); settings: ICB984 medulloblastoma cells, drug combinations, stronger effect = higher value
[13] = LFS_MB_1R medulloblastoma cell growth inhibition, synergistic combos for chromothripsis tumors, cisplatin or BGB combos (AID 1671452; in the data active = inhibition above about 80%;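 note: cells exposed for 96 hours before readout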); settings: LFS_MB_1R medulloblastoma cells, stronger effect = higher value
[14] = HTB85 osteosarcoma cell growth inhibition, synergistic combos for chromothripsis tumors, BGB or cisplatin IC20 combos (AID 1671453; in the data active = inhibition above about 80%;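 note: cells exposed for 96 hours before readout; 0% = vehicle DMSO and 100% = high DMSO killing control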); settings: HTB85 osteosarcoma cells, drug combinations, stronger effect = higher value
[15] = MDA-MB-436 breast carcinoma cell growth inhibition, synergistic combos for chromothripsis tumors, BGB or cisplatin combos (AID 1671458; call rule not given here;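 note: cells exposed for 96 hours; 0% = vehicle DMSO and 100% = killing by high DMSO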); settings: MDA-MB-436 breast carcinoma growth inhibition, drug combinations, stronger effect = higher value
[16] = growth inhibition of BT084 medulloblastoma cells, cell-based, ICGC_MB145, cisplatin and BGB IC40 combos (AID 1671461; in the data active = inhibition above about 80%;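 note: cells exposed to drugs for 96 hours; 0% = vehicle DMSO and 100% = high DMSO full killing control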); settings: drug combinations, stronger effect = higher value
[17] = growth inhibition of RCMB18 medulloblastoma cells, cell-based, cisplatin and BGB IC40 combos (AID 1671462; in the data active = inhibition above about 80%;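 note: cells exposed to compound for four days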); settings: stronger effect = higher value
[18] = growth inhibition of CRL1545 osteosarcoma cells, cell-based, cisplatin and BGB IC20 combos (AID 1671464; in the data active = inhibition above about 80%;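 note: cells exposed to compound for 96 hours before readout; 0% = vehicle DMSO and 100% = high DMSO killing control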); settings: stronger effect = higher value
[19] = biological target: ATP-dependent translocase ABCB1 (Homo sapiens) (UniProt P08183); assay: MDR1 (ABCB1) efflux transporter inhibition, cell-based (AID 377; in the data active = fluorescence slope change above about 50%); settings: MDR1-expressing cells, fluorescent substrate accumulation slope; stronger effect = higher value; concentration not given here
[20] = inhibitors of Cryptococcus chitosan production, flow cytometry, Cibacron Brilliant Red staining (AID 1347148; call rule not given here;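 note: compound exposure lasted three days at 37 degrees C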); settings: Cryptococcus neoformans chitosan, stronger effect = lower value; at 10 µM unless noted
[21] = measured here: combination with BGB IC40, at 0.05 µM
[22] = measured here: with BGB IC20 combination, at 0.5 µM
[23] = measured here: with cisplatin IC20 combination, at 0.5 µM
[24] = measured here: combination with cisplatin, at 0.5 µM

Sequence of ATP-dependent translocase ABCB1 (Homo sapiens) (P08183 whole entry, looked up): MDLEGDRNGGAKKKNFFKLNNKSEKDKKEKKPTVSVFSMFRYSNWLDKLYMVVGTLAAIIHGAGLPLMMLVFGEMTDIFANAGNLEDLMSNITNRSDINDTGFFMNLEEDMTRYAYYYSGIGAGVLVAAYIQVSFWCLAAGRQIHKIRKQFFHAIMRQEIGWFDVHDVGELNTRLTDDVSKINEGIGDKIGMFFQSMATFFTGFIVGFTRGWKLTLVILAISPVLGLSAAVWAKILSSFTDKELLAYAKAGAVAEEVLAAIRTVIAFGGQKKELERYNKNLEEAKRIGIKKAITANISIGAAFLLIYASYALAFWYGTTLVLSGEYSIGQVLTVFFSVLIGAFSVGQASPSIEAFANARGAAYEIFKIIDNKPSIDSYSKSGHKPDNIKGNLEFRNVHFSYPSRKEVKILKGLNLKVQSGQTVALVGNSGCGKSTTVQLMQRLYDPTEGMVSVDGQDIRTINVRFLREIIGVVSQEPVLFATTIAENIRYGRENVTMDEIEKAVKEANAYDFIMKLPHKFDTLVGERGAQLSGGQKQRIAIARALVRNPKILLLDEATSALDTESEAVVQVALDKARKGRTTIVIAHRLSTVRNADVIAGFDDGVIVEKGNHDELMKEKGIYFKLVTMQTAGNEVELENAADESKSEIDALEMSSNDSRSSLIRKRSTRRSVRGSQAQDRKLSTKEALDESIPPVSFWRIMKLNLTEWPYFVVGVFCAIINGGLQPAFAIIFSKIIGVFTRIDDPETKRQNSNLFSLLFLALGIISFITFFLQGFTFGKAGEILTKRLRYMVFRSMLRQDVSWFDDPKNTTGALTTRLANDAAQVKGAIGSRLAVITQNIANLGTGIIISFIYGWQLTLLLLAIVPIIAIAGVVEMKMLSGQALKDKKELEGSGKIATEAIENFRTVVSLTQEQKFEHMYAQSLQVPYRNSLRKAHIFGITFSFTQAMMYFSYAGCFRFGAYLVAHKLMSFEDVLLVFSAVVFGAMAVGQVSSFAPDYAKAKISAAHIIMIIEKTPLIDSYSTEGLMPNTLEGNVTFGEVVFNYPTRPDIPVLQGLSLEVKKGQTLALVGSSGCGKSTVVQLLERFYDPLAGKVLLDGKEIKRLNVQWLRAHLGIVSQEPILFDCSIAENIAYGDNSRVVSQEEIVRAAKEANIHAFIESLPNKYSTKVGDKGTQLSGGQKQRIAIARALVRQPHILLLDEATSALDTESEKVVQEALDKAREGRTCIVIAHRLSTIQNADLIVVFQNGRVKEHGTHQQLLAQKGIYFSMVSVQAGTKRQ

Compound: C[C@H]1COc2c(N3CCN(C)CC3)c(F)cc3c(=O)c(C(=O)O)cn1c23
- outcome [1]: inactive
- outcome [2]: inactive
- outcome [3]: inactive
- outcome [4]: inactive
- outcome [5]: inactive
- outcome [6]: inactive
- outcome [7]: inactive
- outcome [8]: inactive

Compound: Nc1ncnc2c1ncn2[C@@H]1O[C@H](CO)[C@@H](O)[C@@H]1O
- inclusion score [9]: 1.5
- outcome [1]: inactive
- outcome [4]: inactive
- outcome [5]: inactive
- outcome [7]: inactive
- outcome [8]: inactive

Compound: COC(=O)[C@H](c1ccccc1Cl)N1CCc2sccc2C1
- inclusion score [9]: 2
- outcome [1]: inactive
- outcome [3]: inactive
- outcome [4]: inactive
- outcome [5]: inactive
- outcome [6]: inactive
- outcome [7]: inactive
- outcome [8]: inactive

Compound: CC(C)NCC(O)COc1cccc2ccccc12 (configuration not stated)
- inclusion score [9]: 2

Compound: CN(C)c1nc(N(C)C)nc(N(C)C)n1
- inclusion score [9]: 2
- outcome [1]: inactive
- outcome [3]: inactive
- outcome [4]: inactive
- outcome [5]: inactive
- outcome [7]: inactive
- outcome [8]: inactive
- inhibition ([10]; at 0.5 µM, stronger effect = higher value): -34.2% (inactive) and -27.6% (inactive)
- inhibition ([10]; measured here: combination with BGB IC20, at 0.005 µM): -17.9% and -27.7%
- inhibition ([10]; measured here: combination with BGB IC40, at 0.005 µM): -17.9% and -14.9%
- inhibition [10, 21]: -9.42% and -37.8%
- inhibition ([10]; measured here: combination with cisplatin, at 0.5 µM, stronger effect = higher value): -34.2% and -25.4%
- inhibition ([10]; measured here: combination with cisplatin, at 5 µM, stronger effect = higher value): -44.4% and -48.3%
- inhibition ([11]; BGB combo, at 5 µM): -7.22% and 3.98%
- inhibition ([11]; at 0.5 µM): 2.99% (inactive) and -25.1% (inactive)
- inhibition ([11]; cisplatin combo, at 5 µM): -6.3% and -2.36%
- inhibition [11, 22]: 12.7% and -32.8%
- inhibition [11, 23]: 1.13% and -2.01%
- inhibition ([11]; single agent, at 5 µM): -11% and -2.53%
- inhibition ([12]; BGB IC20 combo, at 0.005 µM): -31.6% and 0.139%
- inhibition ([12]; BGB IC40 combo, at 0.005 µM): -11.1% and -14.4%
- inhibition ([12]; BGB IC40 combo, at 0.05 µM): -16% and -10.6%
- inhibition ([12]; at 0.5 µM): -16.4% (inactive) and -22.8% (inactive)
- inhibition ([12]; cisplatin combo, at 0.05 µM): -16% and -14.5%
- inhibition ([12]; cisplatin combo, at 0.5 µM): -23.9% and -10.7%
- inhibition ([12]; cisplatin combo, at 5 µM): -16.8% and 0.591%
- inhibition ([12]; measured here: 5 uM single agent, at 5 µM): -7.32% and -28.4%
- inhibition ([13]; at 0.5 µM): -12.2% (inactive) and -12.7% (inactive)
- inhibition [13, 21]: -30.7% and -16.9%
- inhibition [13, 24]: -26.8% and 10.6%
- inhibition ([13]; measured here: combination with cisplatin, at 5 µM): 4.67% and 9.66%
- inhibition ([14]; at 0.5 µM): -13.6% (inactive) and -3.84% (inactive)
- inhibition ([14]; measured here: with BGB IC20, at 0.5 µM): -29.4% and -7.2%
- inhibition ([14]; measured here: with BGB IC20, at 5 µM): -7.32% and 14%
- inhibition ([14]; measured here: with cisplatin IC20, at 0.5 µM): -12.3% and -1.06%
- inhibition ([14]; measured here: with cisplatin IC20, at 5 µM): 6.76% and 3.22%
- inhibition ([14]; single agent, at 5 µM): -2.06% and 11.5%
- inhibition ([15]; at 0.5 µM): -22.6% (inactive) and -14.7% (inactive)
- inhibition ([15]; measured here: BGB combination, at 0.5 µM): -20.2% and -14.3%
- inhibition ([15]; measured here: BGB combination, at 5 µM): -29.4% and -4.55%
- inhibition ([15]; measured here: cisplatin combination, at 0.5 µM): -45.1% and -27.9%
- inhibition ([15]; measured here: cisplatin combination, at 5 µM): -26.8% and -16.1%
- inhibition ([16]; at 0.5 µM): -16.2% (inactive) and -0.543% (inactive)
- inhibition ([16]; cisplatin combination, at 0.5 µM): -6.73% and -17%
- inhibition ([16]; cisplatin combination, at 5 µM): -56% and -11.7%
- inhibition ([16]; measured here: BGB IC40 combination 0.05 uM, at 0.05 µM): -15.3% and -38.9%
- inhibition ([16]; single agent, at 5 µM): -26.9% and -18.4%
- inhibition ([17]; at 0.5 µM): -17.5% (inactive) and -22.8% (inactive)
- inhibition ([17]; cisplatin combo, at 5 µM): 8.02% and 8.44%
- inhibition ([17]; measured here: BGB IC40 combination, at 0.05 µM): -20.9% and -5.23%
- inhibition [17, 24]: -20.5% and -16.6%
- inhibition ([17]; single agent, at 5 µM): -16.6% and -17.8%
- inhibition ([18]; at 0.5 µM): -6.92% (inactive) and -37.6% (inactive)
- inhibition [18, 22]: -15.7% and -14.1%
- inhibition [18, 23]: -2.53% and -51.8%
- inhibition ([18]; single agent, at 0.05 µM): -4.42% and -41.6%
- inhibition ([18]; single agent, at 5 µM): 18.4% and -24.6%

Compound: CC(C)NCC(O)COc1ccc(CC(N)=O)cc1 (configuration not stated)
- inclusion score [9]: 2

Compound: CC1=C(/C=C/C(C)=C/C=C/C(C)=C\C(=O)O)C(C)(C)CCC1
- fluorescence slope change [19]: 188% (active)
- outcome [4]: inactive
- AC50 [5]: 6.61 µM (active)
- outcome [6]: inactive
- outcome [7]: inactive
- outcome [8]: inactive
- fold fluorescence [20]: 5.81 (inactive)

Compound: C[N+]1(C)CCCC(OC(=O)C(O)(c2ccccc2)c2ccccc2)C1 (configuration not stated)
- fluorescence slope change [19]: 13% (inactive)
- inclusion score [9]: 2

Compound: CC(C(=O)O)c1ccc(-c2ccccc2)c(F)c1 (configuration not stated)
- inclusion score [9]: 2
- AC50 [2]: 16.6 µM (active)
- outcome [4]: inactive
- outcome [5]: inactive
- outcome [6]: inactive
- outcome [7]: inactive
- outcome [8]: inactive

Compound: CNCCC(Oc1ccc(C(F)(F)F)cc1)c1ccccc1 (configuration not stated)
- fluorescence slope change [19]: 110% (active)

Compound: CC[C@H]1OC(=O)[C@H](C)[C@@H](O[C@H]2C[C@@](C)(OC)[C@@H](O)[C@H](C)O2)[C@H](C)[C@@H](O[C@@H]2O[C@H](C)C[C@H](N(C)C)[C@H]2O)[C@](C)(OC)C[C@@H](C)C(=O)[C@H](C)[C@@H](O)[C@]1(C)O
- outcome [3]: inactive
- outcome [6]: inactive

Compound: COc1ccc(/C=C/C(=O)Nc2ccccc2C(=O)O)cc1OC
- outcome [1]: inactive
- outcome [2]: inactive
- outcome [3]: inactive
- outcome [4]: inactive
- outcome [5]: inactive
- outcome [7]: inactive
- outcome [8]: inactive
